This note sets out measurements from PubChem BioAssay (NCATS).

Molecules are shown by their SMILES. Inconclusive results are not listed. Values without a mark were called inactive. Active and inactive are the calls of the source. Calls follow the shape of the dose curve; as a rule, active = well fitted cell-killing curve with a large enough effect; inconclusive = small, poorly fitted or top-dose-only effect; inactive = flat fitted curve, though single readings scatter.
% is scaled to controls: 0 for no effect and ±100 for the full control effect; potency is read from the fitted curve at half-maximal effect.

This assay in a line: qHTS of pediatric cancer cell lines to identify multiple opportunities for drug repurposing: Confirmatory screen for BT-12 cells (AID 1347112). Also: nearly all actives have a fitted effect of over 55% in size. Particulars: BT-12 rhabdoid tumor cells, viability; series mostly up to 45.9 µM; activity change, negative = cytotoxic: at the top concentration. Summed up:
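Cells (500-1,000/well) in growth media were settled 5 h at 37 degrees C, then given compounds for 48 h. Viability was read as CellTiter-Glo luminescence. Primary runs used MIPE at 11 points (0.78 nM-46 µM) and NPC at 8 points (0.59 nM-46 µM); follow-ups used 11 points.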
For orientation: qHTS replaces the single test concentration by a dilution series.
`COc1cc2cc(c1Cl)N(C)C(=O)C[C@H](OC(=O)C(C)C)[C@]1(C)O[C@H]1[C@H](C)[C@@H]1C[C@@](O)(NC(=O)O1)[C@H](OC)C=CC=C(C)C2`: the Potency was 1.6 nM (active).
Consider `CC(C)(C)C(O)C(Oc1ccc(Cl)cc1)n1cncn1` (stereo unspecified), for which the “activity change, negative = cytotoxic” value was -8.18% [at 95.5 µM].
Turning to `CC[C@@]1(O)C(=O)OCc2c1cc1n(c2=O)Cc2cc3ccccc3nc2-1`, the Potency is 827 nM (active).
For the compound `O=[N+]([O-])c1c(Cl)c(Cl)cc(Cl)c1Cl`, the “activity change, negative = cytotoxic” value is -5.43% [at 95.5 µM].
Still for that read-out and setting: for `COc1ccc2c(c1)CN(C)CC2c1ccc(Cl)c(Cl)c1` (stereo unspecified) the value was -14.7%.
With `C[C@@H]1O[C@@H](O[C@@H]2C=C3CC[C@@H]4[C@@H](CC[C@]5(C)[C@H](c6ccc(=O)oc6)CC[C@@]45O)[C@@]3(C)CC2)[C@H](O)[C@H](O)[C@H]1O`, the Potency was 41.4 nM (active).
For `CC[C@@H]1[C@@H](C)O[C@@](O)([C@@H](C)[C@H](O)[C@H](C)[C@H]2OC(=O)C=CC=C[C@@H](C)[C@@H]([C@@H](C)[C@@H](O)[C@H](C)[C@@]3(O)C[C@H](O[C@H]4C[C@H](O)[C@H](O)[C@H](C)O4)[C@H](CC)[C@@H](C)O3)OC(=O)C=CC=C[C@@H]2C)C[C@H]1O[C@H]1C[C@H](O)[C@H](O)[C@H](C)O1`, the “activity change, negative = cytotoxic” value was -6.49%.
As for `C=CCON=C(C[C@H]1O[C@@H]2O[C@]3(C)CC[C@@H]4[C@H](C)CC[C@@H]([C@H]1C)[C@@]24OO3)[C@H]1O[C@@H]2O[C@]3(C)CC[C@H]4[C@H](C)CC[C@@H]([C@@H]1C)[C@@]24OO3`, the Potency is 261 nM (active).
As for `Cc1[nH]nc2ccc(-c3cncc(OC[C@@H](N)Cc4c[nH]c5ccccc45)c3)cc12`, the Potency was 4140 nM (active).
With `C[C@@H]1CC[C@@]2(OC1)O[C@H]1C[C@H]3[C@@H]4CC=C5C[C@@H](O[C@@H]6O[C@H](CO)[C@@H](O[C@@H]7O[C@@H](C)[C@H](O)[C@@H](O)[C@@H]7O)[C@H](O)[C@@H]6O[C@@H]6O[C@@H](C)[C@H](O)[C@@H](O)[C@@H]6O)CC[C@]5(C)[C@@H]4CC[C@]3(C)[C@@H]1[C@H]2C`, the Potency was 9270 nM (active).
Same read-out and setting: for `CC1=C(O)C(=O)C=C2C1=CC=C1[C@@]2(C)CC[C@@]2(C)[C@@H]3C[C@](C)(C(=O)O)CC[C@]3(C)CC[C@]12C` the value was 3290 nM (active); for `CC(C)(O)C=CC(=O)[C@](C)(O)[C@H]1[C@H](O)C[C@]2(C)[C@@H]3CC=C4[C@@H](C=C(O)C(=O)C4(C)C)[C@]3(C)C(=O)C[C@@]12C`, 1310 nM (active).
Still for that read-out and setting: for `CC(=O)[O][Hg][c]1ccccc1` the value was 4650 nM (active); for `O=c1[nH]c2ccc(Cl)cc2c(N[C@@H]2CN3CCC2CC3)c1-c1nc2ccccc2[nH]1`, 13100 nM (active); for `CC(C)[C@]12O[C@@H]1[C@@H]1O[C@]13[C@]1(O[C@H]1C[C@@H]1C4=C(CC[C@@]13C)C(=O)OC4)[C@H]2O`, 36.9 nM (active).
Still for that read-out and setting: for `Cc1ccccc1-n1c(Cn2ncc3c(N)ncnc32)nc2cccc(C)c2c1=O` the value was 18500 nM (active).
Turning to `Cc1ccccc1-n1c(Cn2cnc3c(N)ncnc32)nc2cccc(C)c2c1=O`, the “activity change, negative = cytotoxic” value was 6.37%.
The same measure, in the same setting: for `O=C(N[C@H]1CN2CCC1CC2)c1ccc(Cl)cc1` the value was 2.38%; for `CC(C)N[C@@H]1CCn2c(=O)[nH]c3cccc(c32)[C@@H]1O`, -1.49%.
As for `C[C@H]1CCCC=CC2C[C@H](O)C[C@@H]2[C@H](O)C=CC(=O)O1` (stereo partly specified), the Potency was 165 nM (active).
In the case of `O=C(O)CCCOc1ccc(Cl)cc1Cl`, the “activity change, negative = cytotoxic” value was -6.61% [at 95.5 µM].
